Measurements reported in PubChem BioAssay (EPA / NIEHS).
Some compounds were tested as several samples or in several runs, with calls that do not always agree. Calls of active or inactive are those of the source. The calls were made as follows: active = hit-call score of the fitted dose curve at least 0.9, where 1 is the maximum; inactive = score below 0.9.

read-out: Interleukin-8 (IL8), CXCL8 (gene 3576); assay: BSK_MyoF_IL8: BioMAP Diversity Plus: MyoF Assay for Interleukin-8 (IL8) Biomarker Activity (AID 2284261); conditions: primary human lung fibroblasts
Procedure: BSK_MyoF is a cell-based, multiplexed-readout assay that uses lung fibroblasts, […], with measurements taken at 24 hours after chemical dosing in a microplate: 96-well plate.BSK_MyoF_IL8 is an assay component measured in the BSK_MyoF assay. It measures IL-8 antibody related to regulation of gene expression using ELISA technology.Data from the assay component BSK_MyoF_IL8 was analyzed at the endpoint, BSK_MyoF_IL8, in the positive analysis fitting direction relative to DMSO as the negative control and baseline of activity. Using a type of binding reporter, gain or loss-of-signal activity can be used to understand protein changes. To generalize the intended target to other relatable targets, this assay endpoint is annotated to the 'cytokine' intended target family, where the subfamily is 'interleukins'.
The levels of cell surface (or secreted, indicated by the prefix "s") biomarker endpoints were measured by ELISA. Overt cytotoxicity to cells in confluent adherent cultures (all systems other than the BT system) was assessed by measuring total protein levels using sulforhodamine B (SRB) staining in parallel cultures at the time of biomarker measurements, indicated as SRB endpoints. For proliferation assays for adherent cell types, individual cell types are cultured at sub-confluence and relative cell numbers quantified by SRB staining at time points optimized for each system (48 h: 3C and CASM3C systems; 72 h: BT and HDF3CGF systems; 96 h: SAg system). SRB was performed by staining cells with 0.1% SRB after fixation with 10% TCA and reading wells at 560 nm.Viability and proliferation of PBMC (T cells) was quantified by Alamar Blue reduction for the SAg and BT systems. For PBMC viability (referred to as PBMC Cytotoxicity within the assay endpoint names), cells were plated (75,000/well in a 96-well plate) and then chemical samples added for 1 h before addition of activators, SEB and TSST-1 (20 ng/mL final concentration each). Cells were incubated for 90 h. Then, Alamar Blue (20 uL/well) (Invitrogen, Cat DAL1100) was added for 6 h, and the plates were read with a fluorescence microplate reader at 546/580 nm (excitation/emission). For PBMC proliferation, cells were plated and activated as above but incubated for only 16 h prior to addition of Alamar Blue. Plates were read after 6 h.

Row | Structure (SMILES) | outcome | AC50
1 | COC(=O)C(F)(F)C(F)(F)OC(F)(C(F)(F)F)C(F)(F)OC(F)=C(F)F (centres undefined) | inactive | 1.29 µM (active)
2 | O=C(O)C(F)(OC(F)(F)C(F)(F)C(F)(F)F)C(F)(F)F (centres undefined) | inactive | 
3 | CCOP(=S)(S)OCC | inactive | 
4 | ClC(Cl)=C(c1ccc(Cl)cc1)c1ccccc1Cl |  | 9.75 µM (active)
5 | COP(=O)(O)OC | inactive | 
6 | O=P(OCC(Br)CBr)(OCC(Br)CBr)OCC(Br)CBr (centres undefined) | inactive | 
7 | O=S1(=O)OCC2C(CO1)C1(Cl)C(Cl)=C(Cl)C2(Cl)C1(Cl)Cl (centres undefined) | inactive | 
8 | N#Cc1cc([N+](=O)[O-])ccc1N | inactive | 
9 | OCC(F)(F)OC(F)(F)C(F)(F)OC(F)(F)CO | inactive | 
10 | CC(O)C(F)(F)C(F)(F)F (centres undefined) | inactive | 
11 | CCOP(=S)(OCC)SCn1nnc2ccccc2c1=O | inactive | 
12 | CC(Cl)CN(C)C (centres undefined) | inactive | 
13 | CCCCC(CC)COC(=O)c1c(Br)c(Br)c(Br)c(Br)c1C(=O)OCC(CC)CCCC (centres undefined) | inactive | 
14 | O=C(O)C(F)(F)OC(F)(F)C(F)(F)OC(F)(F)C(=O)O | inactive | 
15 | OCC(F)(F)OC(F)(F)C(F)(F)OC(F)(F)C(F)(F)OC(F)(F)F | inactive | 
16 | C=CC(=O)OCC(F)(F)C(F)F | inactive | 
17 | CC(C)(C)c1ccccc1OP(=O)(Oc1ccccc1)Oc1ccccc1 | inactive | 
18 | O=C(O)C=CC(F)(C(F)(F)F)C(F)(F)F | inactive | 
19 | O=c1ssc(Cl)c1Cl | inactive | 

Row | Structure (SMILES) | outcome | AC50
20 | CCCCC(CC)COP(=O)(Oc1ccccc1)Oc1ccccc1 (centres undefined) |  | 0.145 µM (active)
21 | O=C(O)C(F)(F)C(F)(F)C(=O)O | inactive | 
22 | O=S(=O)(F)C(F)(F)C(F)(F)C(F)(F)C(F)(F)C(F)(F)C(F)(F)C(F)(F)C(F)(F)F | inactive | 
23 | CCOP(=S)(OCC)SCSc1ccc(Cl)cc1 | inactive | 
24 | N#Cc1c(-c2ccc(Cl)cc2)[nH]c(C(F)(F)F)c1Br |  | 0.17 µM (active)
25 | CCOP(=S)(NC(C)C)Oc1ccccc1C(=O)OC(C)C (centres undefined) | inactive | 
26 | c1ccc2c(c1)sc1ccccc12 | inactive | 
27 | Nc1ccc([N+](=O)[O-])cc1Cl | inactive | 
28 | O=C(O)C(F)(F)OC(F)(F)C(F)(F)OC(F)(F)F | inactive | 
29 | COP(N)(=S)OC | inactive | 
30 | CCOP(=S)(OCC)SCS(=O)(=O)CC | inactive | 
31 | C=CC(=O)OCC(CC)(COC(=O)C=C)COC(=O)C=C |  | 5.17 µM (active)
32 | NC(=O)C(F)(F)C(F)(F)F | inactive | 
33 | OCC(F)(F)OC(F)(F)C(F)(F)OC(F)(F)C(F)(F)OC(F)(F)CO | inactive | 
34 | CCCCOCCOP(=O)(OCCOCCCC)OCCOCCCC | inactive | 
35 | Cc1c([N+](=O)[O-])cc2c(c1[N+](=O)[O-])C(C)(C)CC2(C)C | inactive | 
36 | Cc1ccc2c(c1N)C(=O)c1ccccc1C2=O | inactive | 
37 | CC(C)Nc1ccc(Nc2ccccc2)cc1 | inactive | 
38 | FC(F)(F)C(F)(C(F)(F)F)C(F)(F)C(F)(F)CC1CO1 (centres undefined) | inactive | 
